# Hits are enriched below; roughly 0.9% of the tested compounds scored in any of these assays.
# APEX1 inh – qHTS Assay for Inhibitors of the Human Apurinic/apyrimidinic Endonuclease 1 (APE1); Potency, µM (series often up to 65.8 µM), for inactives: top-dose activity change, negative = inhibition, hits mostly inhibitors; recombinant APE1, TAMRA/BHQ-2 abasic DNA cleavage fluorescence; 0.35% of 350,000 active; DNA repair nuclease/redox regulator APEX1 (Homo sapiens), P27695; AID 2517, 2012;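 further: plate controls were vehicle for no effect and reference inhibitor for full effect; nearly all actives have a fitted effect of over 55% in size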
#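 Measures dequenching upon AP-site incision of a 5'-TAMRA/3'-BHQ-2 THF-containing duplex, 50 nM; human APE1 0.75 nM after 15 min room-temperature exposure to compound; kinetic three-point read at one-minute spacing.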
# BLM inh – qHTS Assay for Inhibitors of Bloom's syndrome helicase (BLM) | Potency, µM (series often up to 56.1 µM), inactives show at the highest dose activity change, negative = inhibition, hits mostly inhibitors | recombinant BLM DNA unwinding, fluorescence dequenching | 0.2% of 350,000 active;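 further: plate controls were vehicle for no effect and no enzyme for full effect; nearly all actives have a fitted effect of over 35% in size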
# Target sequence (P54132 whole entry, looked up): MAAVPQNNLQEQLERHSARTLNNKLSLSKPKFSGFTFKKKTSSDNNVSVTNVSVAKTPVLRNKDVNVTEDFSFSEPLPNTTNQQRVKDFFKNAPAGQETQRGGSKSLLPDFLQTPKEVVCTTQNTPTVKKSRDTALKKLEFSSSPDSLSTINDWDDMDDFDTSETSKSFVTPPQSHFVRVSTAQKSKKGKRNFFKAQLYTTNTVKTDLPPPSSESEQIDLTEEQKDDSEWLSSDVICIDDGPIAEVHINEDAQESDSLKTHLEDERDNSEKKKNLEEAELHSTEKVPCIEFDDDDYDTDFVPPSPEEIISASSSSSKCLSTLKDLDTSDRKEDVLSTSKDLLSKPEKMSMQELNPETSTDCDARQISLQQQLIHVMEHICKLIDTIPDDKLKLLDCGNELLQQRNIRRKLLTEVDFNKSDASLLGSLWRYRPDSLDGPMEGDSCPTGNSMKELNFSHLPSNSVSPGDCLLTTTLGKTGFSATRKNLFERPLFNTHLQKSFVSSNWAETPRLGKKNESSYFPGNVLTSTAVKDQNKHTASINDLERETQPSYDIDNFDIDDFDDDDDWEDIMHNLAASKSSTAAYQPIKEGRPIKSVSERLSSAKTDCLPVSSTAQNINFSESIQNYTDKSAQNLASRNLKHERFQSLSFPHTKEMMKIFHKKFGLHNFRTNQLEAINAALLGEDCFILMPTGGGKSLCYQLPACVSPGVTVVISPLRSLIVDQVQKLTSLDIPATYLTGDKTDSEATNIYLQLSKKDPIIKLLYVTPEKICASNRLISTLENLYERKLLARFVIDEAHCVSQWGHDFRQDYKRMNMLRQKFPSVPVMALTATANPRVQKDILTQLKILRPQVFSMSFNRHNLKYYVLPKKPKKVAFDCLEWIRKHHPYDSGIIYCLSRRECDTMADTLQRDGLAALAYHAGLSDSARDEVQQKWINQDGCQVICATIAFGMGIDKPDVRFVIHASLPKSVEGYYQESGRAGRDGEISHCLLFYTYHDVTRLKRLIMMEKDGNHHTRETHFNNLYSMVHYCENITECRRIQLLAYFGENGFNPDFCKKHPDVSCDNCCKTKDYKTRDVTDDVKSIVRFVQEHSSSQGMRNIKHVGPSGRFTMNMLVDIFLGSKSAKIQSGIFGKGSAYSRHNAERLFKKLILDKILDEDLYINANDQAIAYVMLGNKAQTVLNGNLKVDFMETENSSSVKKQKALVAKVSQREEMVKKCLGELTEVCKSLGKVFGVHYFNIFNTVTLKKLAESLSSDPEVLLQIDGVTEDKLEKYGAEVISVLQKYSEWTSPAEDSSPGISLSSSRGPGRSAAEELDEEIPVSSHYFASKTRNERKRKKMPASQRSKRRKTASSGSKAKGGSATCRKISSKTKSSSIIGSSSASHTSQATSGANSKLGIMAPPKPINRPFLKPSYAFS
# TRb-SRC2 inh – qHTS for Inhibitors of the Interaction of Thyroid Hormone Receptor and Steroid Receptor Coregulator 2; Thyroid hormone receptor beta (Homo sapiens), P10828; TRbeta-SRC2 peptide binding, fluorescence polarization; receptor liganded with 1 µM T3; Potency, µM (series often up to 106 µM), for inactives: at the highest dose activity change, negative = inhibition, most hits filed as inhibitors; 0.065% of 280,000 active; AID 1469, 2008;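 further: plate controls were bound peptide for no effect and peptide without receptor for full effect; nearly all actives have a fitted effect of over 50% in size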
#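 Decrease in fluorescence polarization of 20 nM Texas Red SRC2 coactivator peptide flagged inhibition of its binding to 0.6 uM TRb LBD; 1 uM T3 included, incubation 5 hr, ex 555/em 632 nm.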
# TR SRC2 fluor cs – Total Fluorescence Counterscreen for Inhibitors of the Interaction of Thyroid Hormone Receptor and Steroid Receptor Coregulator 2 | TRb/SRC2 Texas Red total fluorescence interference | Potency, µM (titrated, usually from 106 µM), without a hit: at the top dose fluorescence change, negative = quenching | 0.29% of 280,000 active | AID 1479, 2009; active means well fitted curve in either direction with a large enough effect; inconclusive means small, poorly fitted or top-dose-only effect
#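 Human TRb ligand-binding domain at 0.6 uM with 20 nM Texas Red SRC2 peptide in Tris buffer containing 1 uM T3 and 5% DMSO, incubated with compound 5 h at ambient temperature. Total fluorescence (555/632 nm) calculated as parallel + 2 × perpendicular.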
# GoLoco inh red – qHTS Assay for Inhibitors of RGS12 GoLoco Motif Activity (Red Fluorophore); Guanine nucleotide-binding protein G(i) subunit alpha-1 (Homo sapiens), P63096; Gai1:RGS12 GoLoco peptide FP, rhodamine, 10 min; Potency, µM (top dose mostly 61.6 µM), for the others: at the highest dose activity, negative = inhibition, usual class: inhibitors; 0.44% of 230,000 active; AID 880, 2007; active means well fitted inhibition curve with a large enough effect, not every such curve was filed as active; inactive means no such curve, though single readings can be large or run the other way; further: nearly all actives have a fitted effect of over 30% in size
# RECQ1 inh – qHTS Assay for Inhibitors of RecQ-Like Dna Helicase 1 (RECQ1). 0.54% of 240,000 active. Potency, µM (doses to about 57.3 µM), for the others: at the top dose activity, negative = inhibition, hits mostly inhibitors. RECQ1 DNA unwinding, red fluorescence kinetic read;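 further: plate controls were vehicle for no effect and no enzyme for full effect; nearly all actives have a fitted effect of over 30% in size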
#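 50 nM RECQ1T1 preincubated 15 min with compound in Tris pH 8.0 buffer with MgCl2, DTT, Tween-20 and 2.5 ug/ml poly(dI-dC); started with 200 nM TAMRA/BHQ-2 forked duplex and 2 mM ATP. Unwinding read as fluorescence (525/598 nm), two reads 2 h apart.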
# Numbers without * were called inactive; i = inactive; ? = inconclusive; . = not tested or not shown; ! = not active in a repeat; [ ] = another dose, or the depositor's remark. Unless noted, the call rests on the fitted dose curve; in most records, active means well fitted curve in the direction sought with a large enough effect; inconclusive means small, poorly fitted or top-dose-only effect, or another doubt; inactive means no such curve, though single readings can be large; an effect the other way counts as inactive or inconclusive. Unless noted, on the % scale 0 is the no-effect control and ±100 the full control effect; potency means the concentration at half of the fitted maximal effect.
SMILES,APEX1 inh,BLM inh,TRb-SRC2 inh,TR SRC2 fluor cs,GoLoco inh red,RECQ1 inh
O=[N+]([O-])c1ccc(NCc2ccc(Cl)cc2)c2ccncc12,52.9%,-14.4%,.,.,.,.
Cc1ccccc1C(=O)Nc1cccc(OC(C)C)c1,.,.,-4.7%[201 µM],-2.7%[201 µM],.,.
COC(=O)c1ccccc1S(=O)(=O)NC(=O)N(C)c1nc(C)nc(OC)n1,.,.,1.8%[201 µM],-1.3%[201 µM],.,.
CN(C)c1nc(=O)n(C2CCCCC2)c(=O)n1C,.,.,-2.4%[201 µM],-2.5%[201 µM],.,.
CN(C)[C@@H]1C(=O)C(C(N)=O)=C(O)[C@@]2(O)C(=O)C3=C(O)c4c(O)ccc(Cl)c4[C@@](C)(O)C3C[C@@H]12 (some centres undefined),-2.7%,-3.3%,7.8%,39.8µM*[quencher],-1.2%,-11.0%
C/C=C1/C[N@@+]2(C)CC[C@]34C(=C(C=O)[C@H]1C[C@H]32)Nc1ccccc14,2.5%,.,-4.3%,-1.9%,6.31µM*,1.0%
Cc1ccccc1N1C(=O)/C(=C/c2ccco2)C(=O)NC1=S,0.0752µM*,0.891µM*,.,.,.,.
CN(C)C(=S)SSC(=S)N(C)C,-2.1%,-2.8%,1.9%[201 µM],-1.3%[201 µM],3.16µM*!,-5.4%
O=C(O[C@@H]1Cc2c(O)cc(O)cc2O[C@@H]1c1cc(O)c(O)c(O)c1)c1cc(O)c(O)c(O)c1,0.891µM*,-4.9%,3.8%[201 µM],-9.3%[201 µM],-4.1%,3.16µM*
CN(C)c1ccc(NC(=O)Oc2ccccc2)cc1,-4.6%,-6.5%,44.7µM*,?,-8.4%,i
CCCCC/C=C\C/C=C\C/C=C\C/C=C\CCCC(=O)OC(CO)CO,-2.9%,-7.7%,-9.4%,-0.2%,-17.8%,2.0%
C=C(C)C(=O)OCC(CC)CCCC (centres undefined),.,.,-0.1%[201 µM],-5.6%[201 µM],.,.
Clc1ccccc1Cl,3.3%,-6.5%,2.2%,2.1%,0.3%,-6.8%
O=C1C(I)=CC(=C(c2cc(I)c(O)c(I)c2)c2ccccc2C(=O)O)C=C1I,?,15.8µM*,.,.,.,.
O=c1cc(C(F)(F)F)c2cc3c4c(c2o1)CCCN4CCC3,6.1%,-6.4%,-6.3%,2.6%,12.6µM*,i
CCOP(=O)(NC(C)C)Oc1ccc(S(C)=O)c(C)c1 (centres undefined),.,.,0.1%[201 µM],0.6%[201 µM],.,.
O=C(O)C(F)(F)C(F)(F)C(F)(F)C(F)(F)C(F)(F)C(F)(F)C(F)(F)C(F)(F)F,.,.,?,126µM*![quencher],.,.
CN1/C(=C\C=C2C(=O)NC(=S)NC2=O)C(C)(C)c2ccccc21,2.9%,-28.7%,-8.0%,0.6%,-151.0%,-1.4%
CC1(C)OC(c2ccccc2)=C/C(=C/C=C2C(=O)NC(=S)NC2=O)O1,-11.1%,22.4µM*,?,13.2%,-37.9%,25.1µM*
CCCCCCCC/C=C\CCCCCCCC(=O)OC[C@@H](COP(O)(O)=S)OC,?,?,-1.3%,-2.5%,.,25.1µM*
Nc1ccccc1Cl,?,.,7.6%,-1.5%,50.1µM*,-0.2%
C=C(C)CN(CC)c1c([N+](=O)[O-])cc(C(F)(F)F)cc1[N+](=O)[O-],.,.,-3.4%[201 µM],0.7%[201 µM],.,.
C[N+]1(C)[C@@H]2CC[C@H]1CC(OC(=O)c1c[nH]c3ccccc13)C2 (some centres undefined),-10.6%,.,.,.,.,.
N#Cc1cc(I)c(O)c(I)c1,.,.,9.0%[201 µM],-5.0%[201 µM],.,.
OC(Cn1cncn1)(c1ccc(F)cc1)c1ccccc1F (centres undefined),.,.,3.9%[201 µM],0.7%[201 µM],.,.
SMILES,APEX1 inh,BLM inh,TRb-SRC2 inh,TR SRC2 fluor cs,GoLoco inh red,RECQ1 inh
C/C=C1/C[C@@H](C)[C@](O)(CO)C(=O)OCC2=CCN3CC[C@@H](OC1=O)C23 (some centres undefined),?,-0.6%,7.0%,-6.0%,5.9%,22.4µM*
CC1CCCC(C2(O)C(=O)Nc3ccccc32)C1=O (centres undefined),14.0%,-0.7%,-13.8%,-0.7%,14.1µM*,i
CCC1(CCCC(=O)c2ccc(F)cc2)C(=O)NC(=S)NC1=O,-2.4%,0.8%,5.8%,-0.7%,2µM*,-3.4%
O=C1NC(=O)C(=C/C=C/c2coc3ccc(Br)cc3c2=O)C(=O)N1,?,-13.9%,?,25.1µM*[fluorescent],-176.0%,35.5µM*
c1ccc(C2CC2)c(OCC2=NCCN2)c1,13.1%,-5.8%,?,44.7µM*![fluorescent],-1.3%,-9.0%
O=C1NC(=S)NC(=O)C12C(c1ccc(F)cc1)NC(=S)NC2c1ccc(F)cc1 (centres undefined),-6.0%,-3.1%,1.3%,-1.3%,-1.4%,-8.6%
C/C(=N\C(N)=O)N(C)Cc1ccc(Cl)nc1,.,.,-1.3%[201 µM],1.7%[201 µM],.,.
Cc1cc(/C=C2\C(=O)NC(=O)N(c3ccccc3F)C2=O)c(C)n1-c1cc(C(=O)O)cc(C(=O)O)c1,10.6µM*,44.2%,.,.,.,.
CC1(C)[C@H](C=C(Cl)Cl)[C@H]1C(=O)O[C@H](C#N)c1ccc(F)c(Oc2ccccc2)c1,.,.,3.8%[201 µM],-1.5%[201 µM],.,.
CCOc1ccc(N2C(=O)/C(=C/c3ccco3)C(=O)NC2=S)cc1,21.2µM*,?,.,.,.,.
C[N+]1(C)C2CCC1CC(OC(=O)c1ccccc1)C2 (centres undefined),-2.6%,1.9%,3.6%,-6.9%,3.98µM*,i
Cc1cccc(N2C(=O)/C(=C/c3ccc(N4CCN(C)CC4)o3)C(=O)NC2=S)c1C,-12.2%,-7.9%,-6.0%,-1.4%,288.1%,-16.7%
Cn1ncnc2c(=O)n(C)c(=O)nc1-2,?,1.12µM*,?,-2.5%,-14.2%,?
C=C1C/C(=C/C)C(=O)O[C@@H]2CCN3CC=C(COC(=O)[C@]1(C)O)[C@H]23,-0.1%,-0.6%,3.3%,-4.4%,-1.6%,2.6%
O=C(Nc1ccccc1)Nc1ccnc(Cl)c1,.,.,6.1%[201 µM],-1.0%[201 µM],.,.
CC1=CC(=O)NP(=O)(Oc2ccc3ccccc3c2)N1 (centres undefined),-3.0%,-4.7%,5.1%,-3.4%,12.6µM*,i
ClC1=C(Cl)C(Cl)(C2(Cl)C(Cl)=C(Cl)C(Cl)=C2Cl)C(Cl)=C1Cl,11.2µM*,-8.1%,?,31.6µM*[quencher],.,?
C/C=C1/C[N+]2(C)CCC34C(=C(C=O)[C@H]1C[C@@H]32)Nc1ccccc14 (some centres undefined),-0.5%,.,.,.,.,.
CCSCc1ccccc1OC(=O)NC,.,.,-3.4%[201 µM],-1.6%[201 µM],.,.
Clc1ccc(-c2cc(Cl)c(Cl)cc2Cl)cc1Cl,.,.,0.9%[201 µM],-1.4%[201 µM],.,.

# Bioassay records deposited in PubChem BioAssay by National Center for Advancing Translational Sciences (NCATS).
